# Source: publication PMC4336329 (PLoS ONE, 2015)
# Among all 310,000 compounds or so, about 14,000 (4.5%) showed an effect of 50% or more. Effects have a minus sign here. Only a selection was taken, and strong results are over-represented in it overall.
# Target: human ether-à-go-go-related gene (hERG) potassium channel (human, UniProt Q12809)
# Test: primary screen, population patch clamp on CHO cells stably expressing hERG; higher = less effect of the substance
# 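Also: peak tail current of the secondary pulse compared with the same well before compound.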
# human ether-à-go-go-related gene (hERG) potassium channel, sequence (Q12809 whole entry, looked up): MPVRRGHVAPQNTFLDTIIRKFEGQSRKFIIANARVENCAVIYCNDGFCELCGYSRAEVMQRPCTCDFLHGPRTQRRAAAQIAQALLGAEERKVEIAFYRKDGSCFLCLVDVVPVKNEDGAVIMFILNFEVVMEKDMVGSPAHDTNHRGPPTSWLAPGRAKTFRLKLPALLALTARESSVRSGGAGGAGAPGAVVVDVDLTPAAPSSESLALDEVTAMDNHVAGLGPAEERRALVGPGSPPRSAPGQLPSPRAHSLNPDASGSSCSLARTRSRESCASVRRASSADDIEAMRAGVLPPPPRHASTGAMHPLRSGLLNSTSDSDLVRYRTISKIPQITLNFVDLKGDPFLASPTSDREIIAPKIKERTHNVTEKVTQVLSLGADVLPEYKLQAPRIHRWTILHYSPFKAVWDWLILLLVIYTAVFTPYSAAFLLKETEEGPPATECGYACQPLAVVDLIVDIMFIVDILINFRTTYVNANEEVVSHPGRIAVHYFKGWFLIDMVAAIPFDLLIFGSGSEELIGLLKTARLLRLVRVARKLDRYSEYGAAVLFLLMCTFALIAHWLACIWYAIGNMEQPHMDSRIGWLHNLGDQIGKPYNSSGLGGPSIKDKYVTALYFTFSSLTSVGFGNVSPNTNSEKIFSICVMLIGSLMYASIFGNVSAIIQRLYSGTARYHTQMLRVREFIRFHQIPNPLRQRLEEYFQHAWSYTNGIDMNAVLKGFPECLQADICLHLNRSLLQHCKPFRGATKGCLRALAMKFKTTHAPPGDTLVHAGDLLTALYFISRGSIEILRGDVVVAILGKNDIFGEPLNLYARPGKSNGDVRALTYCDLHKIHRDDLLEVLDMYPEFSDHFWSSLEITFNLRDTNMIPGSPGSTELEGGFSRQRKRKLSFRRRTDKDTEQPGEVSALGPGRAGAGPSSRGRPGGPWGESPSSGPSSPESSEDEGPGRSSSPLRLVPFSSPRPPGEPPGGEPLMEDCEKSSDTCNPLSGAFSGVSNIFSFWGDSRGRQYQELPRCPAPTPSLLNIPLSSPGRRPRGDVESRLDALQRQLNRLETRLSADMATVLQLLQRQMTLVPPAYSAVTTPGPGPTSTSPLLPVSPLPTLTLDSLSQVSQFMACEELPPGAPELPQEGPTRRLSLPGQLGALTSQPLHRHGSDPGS
row,SMILES,"hERG current change (%, negative = inhibition) at 10uM [%]"
1,Cc1ccc(CNC(=O)CN2CCN(Cc3ccc(Cl)cc3)C2=O)cc1,-20.9
2,CCCCCCn1nc(C(=O)N(CCOC)c2c(N)n(CCCC)c(=O)[nH]c2=O)c2ccccc2c1=O,-1.87
3,COc1ccc(C(=O)N/N=C\c2coc3ccccc3c2=O)cc1,6.36
4,COc1ccc2c(c1)c(=O)c(C(=O)c1ccccc1)cn2Cc1ccc(C)cc1,-75
5,CCOC(=O)C1CCN(C(=O)COC(=O)C2CCN(S(=O)(=O)c3ccc(C)c(C)c3)CC2)CC1,-3.24
6,CCOc1ccc(S(=O)(=O)N2CCN(CC(O)COc3cccc([N+](=O)[O-])c3)CC2)cc1 (stereo not shown),-65.5
7,O=C(CN1C(=O)NC2(CCOc3ccccc32)C1=O)c1ccc(Cl)cc1 (stereo not shown),-43.5
8,CC(C)Cc1cc(CN2CCCC(CO)(Cc3cccc(Cl)c3)C2)[nH]n1 (stereo not shown),-52.5
9,Cc1cc2nc(N3CCN(C(=O)c4ccco4)CC3)sc2cc1C,0.152
10,CCn1c(SC/C=C/c2ccccc2)nnc1-c1cccs1,-66.3
11,Cc1ccc(O)c(C2=Nc3ccccc3N=C(c3cccs3)C2)c1,12
12,O=C(Cc1sc(-c2ccccc2Cl)nc1-c1ccccc1)Nc1ccccc1,11.3
13,C[n+]1c2n(c3ccccc31)N=C(c1ccccc1)CS2.[Br-],-47.3
14,O=C(CCc1ccncc1)NC1CCCc2c1cnn2-c1ccc(F)cc1F (stereo not shown),-12.5
15,COc1cc(OC)cc(C(=O)NC(=S)Nc2cc3oc4ccccc4c3cc2OC)c1,18.5
16,COc1cc(C2(c3ccc(O)c(OC)c3)C(=O)N(C)c3ccc(C)cc32)ccc1O,-19
17,CN1CCN(c2ccc(NS(=O)(=O)c3ccc(Cl)cc3)cn2)CC1,-40.2
18,Cc1ccc(NC(=O)CSc2nnc(C)n2-c2ccccc2)cc1,-3.7
19,CC(C)N1CCN(Cc2cccc3nonc23)CC1CCO (stereo not shown),1.05
20,COc1ccc(C(c2nnnn2Cc2ccccc2)N2CCN(C(=O)c3ccco3)CC2)cc1OC.Cl (stereo not shown),-19.9
21,O=C(Nc1c2c(nn1-c1ccc(F)cc1)CS(=O)C2)c1ccc(S(=O)(=O)N2CCOCC2)cc1 (stereo not shown),21.9
22,O=C(NN=C1C2CC3CC1CC(Cl)(C3)C2)c1cccs1,8.54

row,SMILES,"hERG current change (%, negative = inhibition) at 10uM [%]"
1,CC(Cl)C(=O)NNC(=O)CNS(=O)(=O)c1ccccc1 (stereo not shown),-0.478
2,COCCN1CCN(Cc2cn(C)nc2-c2cccc(Cl)c2)CC1,-15.7
3,COC(=O)c1ccccc1NC(=S)N1CCC(N2CCCCC2)CC1,-12.2
4,Cc1ccc(-c2cc(C(=O)NCCCn3ccnc3)no2)cc1,-42.9
5,O=C(Nc1c(C(=O)N2CCC(N3CCCCC3)CC2)oc2ccccc12)c1c(F)cccc1F,-51.7
6,Cc1noc(C)c1CSCC(=O)Nc1cc(Cl)ccc1N1CCCCC1,1.96
7,Cc1ccc(NC(=O)CSc2nc3ccccc3c(=O)n2CCCC(=O)NCCCN2CCOCC2)cc1,-52.6
8,CCN1CCN(C(=O)/C(C#N)=C/c2ccc(OC(F)F)cc2)CC1.Cl,-74.3
9,O=C(c1ccco1)N1CCN(c2ccc(Cl)cc2)CC1,-40.7
10,COC(=O)C(C)Sc1nc2c(c(=O)n1-c1ccccc1)SCC2 (stereo not shown),-6.49
11,O=C(Nc1ccc(S(=O)(=O)Nc2ncccn2)cc1)c1cncc(Br)c1,10.6
12,CCC(C)Nc1nc(-c2ccccn2)nc2ccccc12 (stereo not shown),-50.2
13,O=C(CCN1C(=O)/C(=C\c2cccc(Br)c2)SC1=S)NCCCN1CCOCC1,-63.4
14,O=C(O)/C=C/C(=O)Nc1ccc(Cl)cc1C(=O)c1ccccc1,-7.6
15,O=C(NC1CC1)C1CCN(S(=O)(=O)c2cc([N+](=O)[O-])ccc2Cl)CC1,-28
16,COC(=O)c1ccc(-c2noc(CN(Cc3ccccn3)CC3CCCO3)n2)cc1 (stereo not shown),-75
17,COc1ccccc1/C=C1/C(=O)ON=C1C,12.5
18,COc1ccc(N2CCN(CC(O)COc3ccc([N+](=O)[O-])cc3)CC2)cc1.Cl (stereo not shown),-62.5
19,COc1ccc(NC(C)=O)cc1S(=O)(=O)NC(C)c1ccc(-n2ccnc2)cc1 (stereo not shown),-3.74
20,CCOc1ccc(Nc2nc3c(C)cccc3cc2C#N)cc1,4.76
21,CCOc1ccc(N(CC(=O)Nc2ccc(OC)cc2)S(=O)(=O)c2c(C)[nH]c(=O)[nH]c2=O)cc1,1.99
22,O=c1[nH]c(=O)n(Cc2ccco2)c(O)c1/C=N/N1CCCCC1,3.21

row,SMILES,"hERG current change (%, negative = inhibition) at 10uM [%]"
1,CC(NC(=O)NC1CCCCC1)C(c1cccs1)N1CCN(c2ccccc2)CC1 (stereo not shown),-48.6
2,Cc1ccc(S(=O)(=O)NCc2c(-c3ccccc3)c3cc(Cl)ccc3[nH]c2=O)cc1,7.18
3,CN(C)CCCN(C(=O)c1ccc([N+](=O)[O-])o1)c1nc2cc3c(cc2s1)OCO3.Cl,-71.8
4,O=C1N=C(N2CCOCC2)S/C1=C\c1ccc(-c2ccccc2Cl)o1,-15.3
5,Cc1ccnc(SCc2cc(=O)c(OC(=O)c3ccco3)co2)n1,4.97
6,CCN(CC)c1ccc(C(=O)NC(=S)Nc2cc(S(=O)(=O)N3CCOCC3)ccc2-n2cncn2)cc1,-7.1
7,C/C(=N\NC(=O)CN1CCN(S(=O)(=O)c2ccc(C)cc2)CC1)c1cccnc1,-46.9
8,CCCn1ncc(CN2CCC(n3nccc3NC(=O)c3ccccc3OC)CC2)c1C,-79.2
9,O=C1c2ccccc2C(=O)N1CCCCN(C(=O)c1cccc([N+](=O)[O-])c1)c1ccc(Cl)cc1,-7.96
10,C=CCn1c(SCC(=O)OCC)nc2cc(C(=O)NCc3ccco3)ccc2c1=O,-17.6
11,Cn1c(-c2cccc3ccccc23)n[nH]c1=S,21.9
12,CCc1cccc(NC(=O)c2ccc3c(=O)n4c(nc3c2)CCCCC4)c1,-76.6
13,CCOC(=O)C1C(c2ccccc2O)NC(=O)NC1(O)C(F)(F)F (stereo not shown),16.9
14,C[C@@H]1CC=C[C@H]2[C@H]1C(=O)N(Cc1ccccc1)[C@H]2c1ccoc1,3.54
15,N#Cc1ccccc1OCCCNC1CCCC1.O=C(O)C(=O)O,-11.5
16,c1coc(Cn2c(-c3ccco3)nc3ccccc32)c1,-10
17,CN1CCN(c2ccc(-c3cccc(NC(=O)COc4ccc(Cl)cc4Cl)c3)nn2)CC1,6.83
18,CN1/C(=C/C(=O)c2nc(S(C)(=O)=O)ncc2Cl)C(C)(C)c2ccccc21,-29.9
19,COc1ccc(CNC(=O)C(C)n2ccc3cc(S(=O)(=O)N4CCCCCC4)ccc32)cc1 (stereo not shown),1.82
20,O=C(Nc1ccccc1N1CCOCC1)c1ccc(S(=O)(=O)NCc2ccco2)cc1,-15.7
21,CN(C)CCCNc1c2c(nc3ccccc13)CCC2.Cl,-3.18
22,Cc1ccc2nc(N(CCCN(C)C)C(=O)c3ccc(S(=O)(=O)N4CCCCCC4)cc3)sc2c1.Cl,-58

row,SMILES,"hERG current change (%, negative = inhibition) at 10uM [%]"
1,CN(CCc1ccccc1)Cc1c[nH]c2ccccc12.O=C(O)C(=O)O,-56.7
2,Cc1ccc(S(=O)(=O)N2CCN(C(=O)c3ccc(COc4ccccc4)o3)CC2)cc1,-0.773
3,CCCc1cc(=O)[nH]c(SCC(=O)N(CC)C2CCS(=O)(=O)C2)n1 (stereo not shown),13.2
4,CCn1c(=O)cc(OCC(=O)NCc2ccco2)c2ccccc21,0.766
5,NC(=O)NN=C1C2CCCC1C(c1ccccc1)NC2c1ccccc1 (stereo not shown),-7.17
6,CCCCN(CC)CCNC(=O)c1cc2c(-c3ccc(Cl)cc3)nn(C)c2s1,-74.8
7,CCc1ccccc1NC(=O)c1cc([N+](=O)[O-])ccc1N1CCOCC1,-16.5
8,Cc1ccc2c(c1)C1CN(C)CCC1N2S(=O)(=O)c1ccc(Oc2ccc([N+](=O)[O-])cc2)cc1 (stereo not shown),-21.3
9,COc1ccc(-c2cc(C#N)nc(N3CCN(C)CC3)n2)cc1,-42.5
10,O=C(c1cccc(C(=O)N2CCN(c3ccccc3F)CC2)c1)N1CCN(c2ccccc2F)CC1,-2.32
11,Cc1cccc(S(=O)(=O)NCCC(=O)OC(C)C(=O)NC(=O)NC2CCCCC2)c1 (stereo not shown),-20.8
12,CC(C)CCNC(=O)CCn1nc(-c2ccccc2)ccc1=O,-46.8
13,C/C(Cl)=C/Cn1c(SCCN2CCOCC2)nc2c1c(=O)[nH]c(=O)n2C,-64.6
14,Cc1ccc(C(=O)NCc2ccc(Cl)cc2)cc1S(=O)(=O)N1CCCCC1,-0.995
15,O=C(N/N=C/C(Br)=C/c1ccccc1)C1CC1,32.2
16,O=C(c1cnsn1)N1CCC(CO)(Cc2ccc(Cl)cc2)CC1,-43.7
17,O=c1c2[nH]c3ccc(F)cc3c2ncn1CCN1CCOCC1,-41.1
18,NC1=C([N+](=O)[O-])C(c2ccc3c(c2)OCO3)C2=C(CCCC2=O)O1 (stereo not shown),10.8
19,O=C(CSc1ccc(-c2ccco2)nn1)c1ccccc1,-9.74
